Reference: PubChem BioAssay AID485346 (Sanford-Burnham Center for Chemical Genomics, 2010)
About 10,000 (3%) of roughly 330,000 compounds were called active.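 How the source made its calls: active means inhibition of at least 50% at 8 µM in the primary screen; inactive means the rest.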 The list comes from a sample in which actives are over-represented; it also holds similar structures and randomly drawn compounds.

target: Protein Mdm4 (Homo sapiens) + E3 ubiquitin-protein ligase Mdm2 (Homo sapiens) (UniProt O15151+Q00987); assay: inhibitors of human Mdm2-MdmX association, primary screen, cell-based, luminescence, split luciferase, SaOS-2, uHTS (AID 485346); settings: SaOS-2 split-luciferase Mdm2/MdmX complementation, at 8 µM, stronger effect = higher value
Sequence (O15151 whole entry, looked up): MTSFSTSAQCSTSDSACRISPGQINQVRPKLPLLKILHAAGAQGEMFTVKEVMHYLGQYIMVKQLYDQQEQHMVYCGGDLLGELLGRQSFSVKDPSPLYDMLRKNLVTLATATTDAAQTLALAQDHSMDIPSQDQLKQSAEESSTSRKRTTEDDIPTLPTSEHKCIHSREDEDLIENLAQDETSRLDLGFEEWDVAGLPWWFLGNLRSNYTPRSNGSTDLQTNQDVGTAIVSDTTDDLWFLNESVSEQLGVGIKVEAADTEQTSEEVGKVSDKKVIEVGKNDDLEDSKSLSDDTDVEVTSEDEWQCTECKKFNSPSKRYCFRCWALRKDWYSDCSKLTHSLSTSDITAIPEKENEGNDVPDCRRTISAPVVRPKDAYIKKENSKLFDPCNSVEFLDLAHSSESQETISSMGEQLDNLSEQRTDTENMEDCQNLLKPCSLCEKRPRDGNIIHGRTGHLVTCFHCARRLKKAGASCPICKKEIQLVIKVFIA
Sequence (Q00987 whole entry, looked up): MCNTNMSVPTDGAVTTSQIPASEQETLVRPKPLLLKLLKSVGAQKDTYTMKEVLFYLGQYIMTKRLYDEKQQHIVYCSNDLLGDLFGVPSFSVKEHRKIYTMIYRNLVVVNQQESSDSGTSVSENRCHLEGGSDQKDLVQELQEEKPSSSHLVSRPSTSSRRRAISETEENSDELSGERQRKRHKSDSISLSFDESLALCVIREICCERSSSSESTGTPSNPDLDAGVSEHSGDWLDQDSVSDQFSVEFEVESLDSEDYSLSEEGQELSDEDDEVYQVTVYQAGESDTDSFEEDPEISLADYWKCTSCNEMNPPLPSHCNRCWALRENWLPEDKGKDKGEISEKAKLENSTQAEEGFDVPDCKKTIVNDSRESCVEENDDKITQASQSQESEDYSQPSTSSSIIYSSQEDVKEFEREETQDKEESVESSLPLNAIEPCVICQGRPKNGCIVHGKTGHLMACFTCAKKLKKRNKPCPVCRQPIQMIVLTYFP

SMILES	inhibition
COC(=O)C1=C(N)Oc2cc(C)[nH]c(=O)c2C1c1ccc(Cl)cc1 (configuration not stated)	-16.2% (inactive)
CCOC(=O)C1=CN(Cc2ccc(Br)cc2)S(=O)(=O)NC1C (configuration not stated)	12.1% (inactive)
CC1(C)NC(=O)N(CCCCSc2ccc(Cl)cc2)C1=O	5.07% (inactive)
COC(=O)C(C(=O)Nc1cccc(C)n1)C1CCCCCC1 (configuration not stated)	10.4% (inactive)
COc1cccc2[nH]c(C(=O)NCCc3ccccc3)cc12	-35.8% (inactive)
CCCc1cc(=O)[nH]c(SCC(=O)Nc2ccc(C(=O)Nc3ccccc3OC)cc2)n1	21.4% (inactive)
Cc1ccc2c(c1)N(CC(=O)N(Cc1ccccn1)Cc1ccco1)C(=O)C(C(C)C)O2 (configuration not stated)	2.25% (inactive)
CCOCCCNC(=S)N1CCC(NC(=O)C2CCCCC2)CC1	15.2% (inactive)
COc1cccc(-c2sc3ccc(OC)cc3c2-c2ccc(OCCN3CCCCC3)cc2)c1	96.8% (active)
COc1ccc(CNc2ncnc3ccccc23)cc1	21.5% (inactive)
O=C(Nc1ccccc1Cl)/C(Cl)=C(\Cl)S(=O)c1ccccc1 (configuration not stated)	93.6% (active)
CCOC(=O)C1CSC(CC(=O)Nc2ccc(OCC)cc2)C(=O)N1 (configuration not stated)	9.79% (inactive)
c1ccc(C2CCC(N3CCC(N4CCCCC4)CC3)CC2)cc1 (configuration not stated)	91.3% (active)
Cc1cccc(NC(=O)CN2CCN(CC(=O)NCC3(N4CCCCC4)CCCCC3)CC2)c1C	-24.2% (inactive)
CCCCN(C)CCNC(=O)CSCc1ccc(C)cc1	7.69% (inactive)
COc1ccc(-c2nnc(NC(=O)CS(=O)(=O)c3ccc(Cl)cc3)o2)c(OC)c1	-3.12% (inactive)
COc1ccc(Br)cc1C(=O)NC(=S)Nc1cc(-c2nc3ccccc3[nH]2)ccc1C	81.4% (active)
CCOc1ccc(S(=O)(=O)Nc2cccc(C(=O)NCC3(N4CCCCC4)CCCCC3)c2)cc1	66.6% (active)
CC1CCN(C(=O)c2ccc(S(=O)(=O)Cc3cc(F)ccc3F)c([N+](=O)[O-])c2)CC1	68.4% (active)
CC(C)(C)OC(=O)NNc1c2ccccc2nc2ccccc12	95.7% (active)
COc1ccc(OC)c(S(=O)(=O)n2c([N+](=O)[O-])cnc2C)c1	22.7% (inactive)
O=c1c2ccccc2[nH]c(=S)n1CCN1CCC(=C(c2ccc(F)cc2)c2ccc(F)cc2)CC1	-6.96% (inactive)
Cc1cc(NS(=O)(=O)c2ccc(NC(=O)c3cccc(OC(F)F)c3)cc2)nc(C)n1	-4.83% (inactive)

SMILES	inhibition
Cc1cccc([C@H]2[C@@H]3C=CC[C@@H](C)[C@@H]3C(=O)N2Cc2ccccc2)c1	16.7% (inactive)
Cc1c(CNCCc2ccccc2)c(C(=O)O)c(C)n1-c1ccccc1	8.96% (inactive)
CC[C@]1(C(=O)OC)[C@H]2C(=O)N(C)C(=O)[C@H]2[C@H]2CN(C)C(=NCc3ccccc3)N21	15.5% (inactive)
O=C(Nc1cccc2c1CCCC2)c1ccc(F)cc1	11.9% (inactive)
COCCCC1CCN(C(=O)C2CCC(=O)N(C3CCCCCC3)C2)CC1 (configuration not stated)	27.9% (inactive)
CC(=O)Nc1ccc(NC(=O)C2CCCN(S(=O)(=O)c3ccc(Cl)cc3)C2)cc1 (configuration not stated)	55.6% (active)
O=C(Cc1ccc(S(=O)(=O)N2CCOCC2)s1)NCCOc1ccccc1F	11.2% (inactive)
COc1cc(OC)c(OC)cc1/C=N/Nc1ncnc2c1[nH]c1ccc(C)cc12	78.4% (active)
CN(C)c1ccc2c(=O)[nH][nH]c(=O)c2c1	4.05% (inactive)
COc1ccc(S(=O)(=O)N2CCN(c3cnccn3)CC2)cc1	13.5% (inactive)
Cc1c(NC(=O)CCC2CCCCC2)cc(C(=O)N2CCOCC2)cc1[N+](=O)[O-]	-15.2% (inactive)
CN(c1ccc(OCC(=O)NC2=NCCS2)cc1)S(=O)(=O)c1ccc(F)cc1	-19.2% (inactive)
CCN(CC)S(=O)(=O)c1ccc2c3c(cccc13)C(=O)S2	39.8% (inactive)
Cc1ccc(-c2cn3cc(C)ccc3n2)cc1	89.4% (active)
CCOC(=O)/C=c1\s/c(=C\c2ccc(C#N)cc2)c(=O)n1CC(=O)Nc1cccc(C)c1C	78% (active)
O=C(c1ccncc1)N1CCN(S(=O)(=O)c2cccc([N+](=O)[O-])c2)CC1	-3.71% (inactive)
CCNS(=O)(=O)c1ccc(NC(=O)Nc2cccc(C(F)(F)F)c2)cc1	52.6% (active)
CC1(C)Cc2nc3sc4c(SCC(=O)NC(c5ccccc5)c5ccccc5)ncnc4c3cc2CO1	71.8% (active)
O=S(=O)(c1ccccc1)N1CCC(c2ccccc2)CC1	-19.7% (inactive)
CCOc1ccc(-c2nc(N)ncc2-c2ccccc2OC)c(O)c1	11.3% (inactive)
CC(Nc1nc(N2CCCC2)nc2ccccc12)c1ccccc1 (configuration not stated)	70.8% (active)
COc1ccccc1C(=O)NCC(=O)NCCSc1ccc(Br)cc1	12.7% (inactive)
COc1ccc(-c2cc(C(=O)Nc3ccccc3O)c3ccccc3n2)cc1	9.09% (inactive)

SMILES	inhibition
O=C(CCl)NNc1nc(-c2ccccc2)c2cc(Cl)ccc2n1	19.7% (inactive)
Cc1noc(C)c1C(=O)NCC1COc2ccccc2O1 (configuration not stated)	26.4% (inactive)
CCCCCNC(=O)C1c2ccccc2Oc2ccccc21	-5.28% (inactive)
COc1ccc(Br)cc1C(=O)Nc1cccc(C)c1C	-15.3% (inactive)
CC1(C)CC(N2CCN(C(c3ccccc3)c3ccccc3)CC2)=CC(=[N+]2CCCCC2)C1	90.1% (active)
CN(C(=O)c1cccc(NC(=O)Cc2cccc([N+](=O)[O-])c2)c1)C1CCCCC1	18.4% (inactive)
COc1cc(OC)c2c(-c3cccc(-c4cccc(N)c4)c3)cc(=O)oc2c1	75% (active)
O=C(Cc1ccc2c(c1)CCCC2)Nc1ccccc1Cl	-28.4% (inactive)
CCC(C)C(N=C1NS(=O)(=O)c2ccccc21)C(=O)N1CCC(C)CC1 (configuration not stated)	11.7% (inactive)
O=C(CN1C(=O)c2cccnc2Oc2ccc(Cl)cc21)Nc1ccc(F)cc1	7.52% (inactive)
CCN1C(=S)N[C@@H](CCc2ccccc2)[C@H](C(=O)OC)[C@H]1C	6.92% (inactive)
COC(=O)C1=C(Nc2ccc(C)cc2)C=C(C)C(C(=O)OC)C1c1ccc(F)cc1 (configuration not stated)	50.9% (active)
CC(=O)c1ccc(NC(=S)N(Cc2ccccc2)C(C)C2CC2)cc1 (configuration not stated)	29.9% (inactive)
Cc1ccc(-n2c(SCC(=O)NCCC3=CCCCC3)nc3n[nH]c(C)c3c2=N)cc1Cl	28.5% (inactive)
O=C(C1CC1)N1N=C(c2ccc(Br)cc2)CC1(O)C(F)(F)F (configuration not stated)	-5.88% (inactive)
CC(=O)N(CCCN(C)C)c1nc2ccc(C)cc2s1	-16.8% (inactive)
CCOC(=O)C(Sc1ncc(C#N)c(N)n1)C(C)C (configuration not stated)	15.2% (inactive)
COCCCNc1nc2c(-c3cccc(C(F)(F)F)c3)nnn2c2ccccc12	17.3% (inactive)
COc1ccc(C(=O)/C=C/c2cccnc2)c(OC)c1	54.3% (active)
CCOc1ccc(Nc2nc(Cl)nc(N3CCN(c4ccc(OC)cc4)CC3)n2)cc1	7.3% (inactive)
CSc1nnc2ccc(-c3ccc(C)cc3)nn12	34.9% (inactive)
Fc1ccccc1Cn1cnc(NC(=S)NCCc2ccccc2)n1	45.1% (inactive)
C/C(=N\NC(=S)NCc1ccccc1)c1ccc(Cl)cc1	12.3% (inactive)

SMILES	inhibition
Cc1nc(C)c(C(=O)N(c2ccc(C)c(C)c2)C(C(=O)NCc2ccco2)c2ccccc2)s1 (configuration not stated)	-6.49% (inactive)
Cc1ccc2sc(N(CCN(C)C)C(=O)/C=C/c3cccs3)nc2c1C	52.3% (active)
Cc1ccc(CNC(=O)C2CCN(S(=O)(=O)c3ccc4nc5c(c(C(=O)O)c4c3)CC(C)CC5)CC2)cc1 (configuration not stated)	6.94% (inactive)
CCC(C)(C(=O)Nc1ccccc1C)N(C(=O)CNC(C)=O)c1ccc(C)cc1 (configuration not stated)	-5.46% (inactive)
COC(c1ccccc1)c1nnc(CCC(=O)N2CCN(CCOc3ccccc3)CC2)o1 (configuration not stated)	-18.9% (inactive)
Cc1ccc(C(=O)Nc2ccc(NC(=O)c3cccs3)cc2)c(C)c1	-14.7% (inactive)
COc1ccc(C2CC(=O)Nc3sc(=N)c4c(N)c(C#N)c(N)nc4c32)cc1OC (configuration not stated)	19.8% (inactive)
O=C(OCCN1CCOCC1)C1(c2ccccc2)CCCCC1	-8.86% (inactive)
C=CCSc1ccc(S(=O)(=O)N2CCN(C)CC2)cn1	13.1% (inactive)
COc1ccc(CNC(=O)c2nnn(CC(=O)Nc3cc(C)cc(C)c3)c2N)cc1	48.3% (inactive)
CC1(C)Cc2c(sc3nc(SCC(=O)NCc4ccccc4)n(-c4ccccc4)c(=O)c23)CS1	-3.67% (inactive)
C/C(=N\OCC(=O)O)c1ccc(Cl)cc1	-3.73% (inactive)
C=CCO/N=C(\C)c1c(O)c(C)c(-c2ccccc2)n(-c2ccccc2)c1=O	9.07% (inactive)
COc1ccc(CCNC(=S)N2CCN(S(=O)(=O)c3ccc(F)cc3)CC2)cc1	27.9% (inactive)
CC1CCN(C(=O)c2ccc3c(c2)NC(=O)CN3)CC1	13% (inactive)
COc1cc(NS(=O)(=O)c2ccc(NC(=O)c3ccc(S(=O)(=O)N4CCCCC4)cc3)cc2)ncn1	13.5% (inactive)
C=CCN1C(=O)C(O)(CC(=O)c2ccccn2)c2ccccc21 (configuration not stated)	-5.9% (inactive)
c1ccc(-c2cnc(CN3CCN(c4ccccc4)CC3)o2)cc1	-0.44% (inactive)
COc1ccccc1NC(=O)/C=C/C(N)=O	6.78% (inactive)
CC(=O)c1ccc2c(c1)c1ccccc1n2CC(C)C	47.4% (inactive)
Cc1ccc(C(=O)NNC(=O)c2cc3cc4ccccc4nc3s2)cc1	55.3% (active)
Cn1c(CCNS(=O)(=O)c2ccc(F)cc2)nnc1SCc1cccnc1	13.7% (inactive)
Cc1ccc(-n2cnc3ncnc(-c4ccccc4)c32)cc1	6.32% (inactive)
